A short description of test [1]: qHTS assay for small molecule agonists of the p53 signaling pathway (AID 651631; calls by dose curve; note: nearly all actives have a fitted effect of over 15% in size). The procedure, abridged:
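Fluorescence intensity from cleaved LiveBLAzer B/G substrate (2 h, room temperature) served as the signal. Beforehand, HCT-116 reporter cells bearing p53 response elements were treated 16 h at 37 °C with DMSO-dissolved compounds.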
Background: Quantitative high-throughput screening tests each substance at several concentrations.

Test [2] in a line: qHTS assay for small molecules that induce genotoxicity in human embryonic kidney cells expressing luciferase-tagged ATAD5 (AID 651632). Note: nearly all actives have a fitted effect of over 15% in size. In a few lines:
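DMSO vehicle served as the control. HEK293T reporter cells, 16 hr at 37C, then 30 min Amplite at room temperature; ATAD5 induction is measured as luciferase activity.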

Test [3] in a line: qHTS assay for small molecule agonists of the p53 signaling pathway - cell viability (AID 651633; calls by dose curve;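 note: p53RE-bla HCT reporter cells with a stable beta-lactamase p53 reporter; series mostly up to about 83 µM; nearly all actives have a fitted effect of over 30% in size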). In a few lines:
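Viability counter-read: CellTiter-Glo luminescence (30 min, room temperature) in the same p53RE-bla plates. These plates had been exposed to compounds for 16 h at 37 C.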

Test [4] in a line: qHTS assay for small molecules that induce genotoxicity in human embryonic kidney cells expressing luciferase-tagged ATAD5 - cell viability (AID 651634; calls by dose curve; note: nearly all actives have a fitted effect of over 25% in size). In a few lines: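 Here HEK293T cells with the ATAD5 luciferase reporter are incubated with test compounds for 15.5 hr, and cytotoxicity is then gauged by measuring protease activity in live cells using fluorescence.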
Test [5] is described as follows: qHTS assay for small molecule disruptors of the mitochondrial membrane potential - cell viability (AID 720634; calls by dose curve;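 note: human HepG2 liver cancer cells; series mostly up to about 83 µM; nearly all actives have a fitted effect of over 20% in size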). The procedure, abridged: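 Viability of HepG2 cells is scored from ATP content by luminescence; cells are exposed to compound for 1 hr at 37 C and 5% CO2, then dosed with m-MPI dye before the CellTiter-Glo reagent.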
Test [6] is described as follows: qHTS assay for small molecule disruptors of the mitochondrial membrane potential (AID 720635). Note: potency is the fitted concentration of half-maximal effect. The procedure, abridged:
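Mitochondrial membrane potential tracked with Mito-MPS dye, red aggregates (ex 540/em 590 nm) against green monomers (ex 490/em 535 nm). Compound treatment 1 hr at 37C, dye 30 min in HepG2.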

Test [7] in a line: qHTS assay to test for compound auto fluorescence at 590 nm (red) in HepG2 cells (AID 720674). In a few lines:
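We screened compounds on adherent HepG2 cells, incubating them for an hour at 37 C in 5% CO2 before reading emission at 590 nm under 540 nm excitation; values reflect equivalence to Rose Bengal sodium fluorescence.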

Test [8] in a line: qHTS assay to test for compound auto fluorescence at 535 nm (green) in HepG2 cells (AID 720675).
Test [9] in a line: qHTS assay to test for compound auto fluorescence at 460 nm (blue) in HEK293 cells (AID 720678). The procedure, abridged:
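HEK293 cells (2,000/well, medium with 10% dialyzed FBS) attached 4-5 hr, then exposed to compound overnight at 37C, 5% CO2. Blue fluorescence read at 405/460 nm, with triamterene as reference fluorophore.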

Test [10] in a line: qHTS assay to test for compound auto fluorescence at 590 nm (red) in HEK293 cells (AID 720679). The procedure, abridged: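 HEK293 cells (2,000/well, 10% dialyzed FBS) attached 4-5 hr, then dosed with compound or DMSO and incubated overnight at 37C, 5% CO2. Red fluorescence read at 540/590 nm, Rose Bengal sodium as reference fluorophore.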
Test [11] is described as follows: qHTS assay to test for compound auto fluorescence at 535 nm (green) in HEK293 cells (AID 720680).
Test [12] can be described thus: qHTS assay to test for compound auto fluorescence at 460 nm (blue) in HEK293 cell free culture (AID 720681). The procedure, abridged: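 Blue fluorescence (Ex 405/Em 460 nm, triamterene-equivalent) was read immediately after pin transfer of compound or DMSO into medium (DMEM, 10% FBS) without cells.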
The nature of test [13]: qHTS assay to test for compound auto fluorescence at 535 nm (green) in HEK293 cell free culture (AID 720682). In a few lines: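 Intrinsic compound fluorescence is measured in culture medium containing 10% FBS, with excitation at 485 nm and detection at 535 nm, referenced to fluorescein.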
The nature of test [14]: qHTS assay to test for compound auto fluorescence at 590 nm (red) in HEK293 cell free culture (AID 720683). The procedure, abridged: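 Red-channel autofluorescence of compounds in culture medium (DMEM, 10% FBS), no cells, measured at 540/590 nm. Rose Bengal sodium is the reference fluorophore for equivalence.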
Test [15] can be described thus: qHTS assay to test for compound auto fluorescence at 590 nm (red) in HepG2 cell free culture (AID 720684). The procedure, abridged: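 No cells present: MEM + 10% FBS only. Compound pinned in, red label read (540/590 nm). Activity = fluorescence equivalent to Rose Bengal sodium.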
A short description of test [16]: qHTS assay to test for compound auto fluorescence at 460 nm (blue) in HepG2 cell free culture (AID 720685). In a few lines:
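Cell-free plates of MEM plus 10% FBS received 23 nL compound or DMSO vehicle; blue-channel (405/460 nm) intensity scored against triamterene as reference fluorophore.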

A short description of test [17]: qHTS assay to test for compound auto fluorescence at 535 nm (green) in HepG2 cell free culture (AID 720686).
Test [18] in a line: qHTS assay to test for compound auto fluorescence at 460 nm (blue) in HepG2 cells (AID 720687). The procedure, abridged: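 Blue-channel autofluorescence (Ex/Em 405/460 nm, triamterene-equivalent) was measured after 1 hr compound exposure at 37 C, 5% CO2. Cells were HepG2, plated overnight at 37 C in MEM plus 10% FBS.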
Test [19] deals with Glucocorticoid receptor (Homo sapiens) (UniProt P04150). The experiment in a line: qHTS assay to identify small molecule agonists of the glucocorticoid receptor (GR) signaling pathway (AID 720691; active = well fitted activation curve with a large enough effect in the signal ratio in the repeat runs, not every such curve was filed as active; the % refers to the signal ratio). The procedure, abridged:
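Compounds in DMSO, alongside positive controls, were added to GR-bla HeLa reporter cells and incubated 18 h at 37 C; GRE-driven beta-lactamase was detected by fluorescence after 2 h with FRET substrate at room temperature.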

For test [20] the target is unchanged. Kind of test: qHTS assay to identify small molecule antagonists of the glucocorticoid receptor (GR) signaling pathway (AID 720692; active = well fitted inhibition curve with a large enough effect in the signal ratio in the repeat runs, not every such curve was filed as active; the % refers to the signal ratio). In a few lines:
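In a 1536-well cell format, compounds were added 4 h after seeding GR-bla HeLa cells, together with dexamethasone at 5 nM final; reporter activity was measured by FRET-substrate fluorescence following 18 h at 37 C.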

Records with an inconclusive call do not appear. Activity calls are given as the source filed them. Unless noted, calls come from the whole dose curve; as a rule, active = well fitted curve in the direction sought with a large enough effect in the repeat runs; inconclusive = weak or mixed curves; inactive = no such curve, though single readings can be large; an effect the other way counts as inactive or inconclusive.

Chain of Glucocorticoid receptor (Homo sapiens) (P04150 whole entry, looked up): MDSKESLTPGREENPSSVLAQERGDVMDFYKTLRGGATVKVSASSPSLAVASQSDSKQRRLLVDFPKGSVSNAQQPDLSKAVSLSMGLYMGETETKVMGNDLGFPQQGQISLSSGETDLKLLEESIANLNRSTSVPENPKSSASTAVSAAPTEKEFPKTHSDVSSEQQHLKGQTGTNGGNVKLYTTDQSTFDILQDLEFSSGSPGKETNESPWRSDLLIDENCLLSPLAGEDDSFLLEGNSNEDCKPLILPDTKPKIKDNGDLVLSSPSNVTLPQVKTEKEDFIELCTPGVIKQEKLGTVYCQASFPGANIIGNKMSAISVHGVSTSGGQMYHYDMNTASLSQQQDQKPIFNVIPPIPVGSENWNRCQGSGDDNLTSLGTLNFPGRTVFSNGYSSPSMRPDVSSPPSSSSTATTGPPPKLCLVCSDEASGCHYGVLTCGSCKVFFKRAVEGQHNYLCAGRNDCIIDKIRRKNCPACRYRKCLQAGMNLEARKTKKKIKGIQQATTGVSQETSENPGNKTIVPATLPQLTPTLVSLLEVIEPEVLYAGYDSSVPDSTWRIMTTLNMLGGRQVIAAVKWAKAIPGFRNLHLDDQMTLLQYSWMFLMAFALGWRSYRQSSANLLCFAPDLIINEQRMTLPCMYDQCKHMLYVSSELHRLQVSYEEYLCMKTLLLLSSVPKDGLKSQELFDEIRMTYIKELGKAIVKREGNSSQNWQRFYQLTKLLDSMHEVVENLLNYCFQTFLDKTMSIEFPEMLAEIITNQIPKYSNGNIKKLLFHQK

Regarding `Cc1ccc(N=C=O)cc1N=C=O`, the Potency entry in test [1], in [2], in [3], in [4], in [5] and in test [20] was “inactive” in each case. Further, the Potency in test [6] is 19.8 µM (active). Also, the result in test [7], in test [8], in test [9], in test [10], in test [11] and in test [12] was inactive. Besides, the result in test [13], in test [14], in test [15], in [16], in [17] and in test [18] was inactive. Also, in test [19], the call was inactive.
Take `CNC(=O)O/N=C(\SC)C(=O)N(C)C`: the Potency result in [1], in test [2], in test [3], in [4], in test [5] and in test [6] was “inactive” in each case. Besides, the molecule was called inactive in [7], in test [8], in test [9], in test [10], in test [11] and in test [12]. In addition, the result in test [13], in test [14], in test [15], in [16], in test [17] and in test [18] was inactive.
For `O=[N+]([O-])c1ccc(Cl)cc1`, the Potency result in [1], in test [2], in [3], in test [4], in test [5] and in test [6] was “inactive” throughout. In addition, the Potency result in test [20] was “inactive”. The outcome in test [7], in test [8], in [9], in test [10], in test [11] and in [12] was inactive. The molecule was classed as inactive in test [13], in [14], in [15], in test [16], in test [17] and in test [18]. Besides, the molecule was classed as inactive in test [19].
With `N#Cc1ccccn1`, the Potency result in [1], in [2], in test [3], in test [4], in test [5] and in [6] was “inactive” throughout. The result in [7], in test [8], in [9], in test [10], in [11] and in test [12] was inactive. Further, the molecule was classed as inactive in [13], in test [14], in [15], in test [16], in test [17] and in [18].
For `Nc1nc(N)nc(NC2CC2)n1`, the Potency result in test [1], in test [2], in [3], in [4], in test [5] and in test [6] was “inactive” throughout. Moreover, the Potency result in test [20] is “inactive”. In addition, the molecule was called inactive in [7], in test [8], in test [9], in test [10], in test [11] and in test [12]. Further, the call in test [13], in test [14], in [15], in [16], in [17] and in test [18] was inactive. The call in [19] was inactive.
Take `CSc1nnc(C(C)(C)C)c(=O)n1N`: the Potency entry in test [1], in test [2], in test [3], in test [4], in test [5] and in test [6] was “inactive” throughout. In [20], the Potency result was “inactive”. The molecule was classed as inactive in [7], in test [8], in test [9], in test [10], in test [11] and in test [12]. The outcome in test [13], in [14], in test [15], in test [16], in test [17] and in test [18] was inactive. In addition, in [19], the call was inactive.
Take `FC(F)(F)c1ccc(Cl)cc1`: the Potency result in [1], in test [2], in [3], in [4], in test [5] and in test [6] was “inactive” each time. Moreover, the Potency result in [20] is “inactive”. Moreover, the molecule was called inactive in test [7], in test [8], in [9], in test [10], in [11] and in test [12]. In addition, the molecule was classed as inactive in test [13], in test [14], in test [15], in test [16], in test [17] and in test [18]. Besides, the result in [19] was inactive.
With `Nc1cc(Cl)cc(Cl)c1`, the Potency entry in test [1], in [2], in [3], in [4], in test [5] and in test [6] was “inactive” throughout. In addition, the molecule was called inactive in test [7], in test [8], in [9], in test [10], in test [11] and in test [12]. For the same molecule, the result in test [13], in [14], in [15], in [16], in test [17] and in test [18] was inactive.

These data come from PubChem BioAssay (Tox21).
